Laboratory results as given in PubChem BioAssay AID1159580 (chemical genetic matrix, 2015).
The campaign covered roughly 5,500 compounds. About 2,000 (36%) were called active. About 18% were inconclusive and are not listed. Rule as the data show it: active = normalized growth mostly below about 0.91 (no sharp cut-off); inconclusive = no clear call, values can overlap the other calls; inactive = mostly above about 0.92. This is one part of the list.

Assay: chemical genetic growth profiling, strain panel (AID 1159580);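 also: tested at 20 µM; growth read once vehicle control cultures reached saturation at 30 °C; 1 = growth at the plate median or of vehicle wells; lower values mean less growth of the strain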
Settings: growth OD

Measured: normalized growth

CCCCCCc1ccc(O)cc1O
inactive: S. cerevisiae deletion strains, locus YJL187C, strain SWE1, hits give low values 0.952 | S. cerevisiae deletion strains, locus YJR043C, strain POL32, hits give low values 0.876 | S. cerevisiae deletion strains, locus YKL068W, hits give low values 0.967 | S. cerevisiae deletion strains, locus YKL085W, strain MDH1 (second series), hits give low values 0.954 | S. cerevisiae deletion strains, locus YKL085W, strain MDH1, hits give low values 0.954 | S. cerevisiae deletion strains, locus YKL190W, strain CNB1, hits give low values 0.944 | S. cerevisiae deletion strains, locus YKR026C, strain gcn3, hits give low values 0.972 | S. cerevisiae deletion strains, locus YKR091W, strain srl3, hits give low values 0.973 | S. cerevisiae deletion strains, locus YLL001W, strain dnm1, hits give low values 0.935 | S. cerevisiae deletion strains, locus YLL041C, strain sdh2, hits give low values 0.973 | S. cerevisiae deletion strains, locus YLR058C, strain SHM2, hits give low values 0.915 | S. cerevisiae deletion strains, locus YLR102C, strain apc9, hits give low values 0.955 | S. cerevisiae deletion strains, locus YLR268W, strain sec22, hits give low values 0.913 | S. cerevisiae deletion strains, locus YLR342W, strain FKS1 (second series), hits give low values 0.87 | S. cerevisiae deletion strains, locus YLR342W, strain FKS1, hits give low values 0.973 | S. cerevisiae deletion strains, locus YLR357W, strain rsc2, hits give low values 1.07 | S. cerevisiae deletion strains, locus YLR370C, strain arc18, hits give low values 0.925 | S. cerevisiae deletion strains, locus YLR384C, strain iki3, hits give low values 0.997 | S. cerevisiae deletion strains, locus YML016C, strain PPZ1, hits give low values 0.947 | S. cerevisiae deletion strains, locus YML124C, strain tub3, hits give low values 0.934 | S. cerevisiae deletion strains, locus YMR125W, strain sto1, hits give low values 1.04 | S. cerevisiae deletion strains, locus YMR129W, hits give low values 0.976 | S. cerevisiae deletion strains, locus YMR231W, strain pep5, hits give low values 0.999 | S. cerevisiae deletion strains, locus YNL209W, strain ssb2, hits give low values 0.972 | S. cerevisiae deletion strains, locus YNL250W, strain rad50, hits give low values 0.986 | S. cerevisiae deletion strains, locus YNL271C, strain bni1, hits give low values 0.952 | S. cerevisiae deletion strains, locus YNL322C, strain KRE1 (second series), hits give low values 0.927 | S. cerevisiae deletion strains, locus YNR049C, strain mso1, hits give low values 0.978 | S. cerevisiae deletion strains, locus YOL012C, strain htz1 1.21 | S. cerevisiae deletion strains, locus YOR061W, strain CKA2, hits give low values 0.962 | S. cerevisiae deletion strains, locus YOR069W, strain VPS5, hits give low values 0.97 | S. cerevisiae deletion strains, locus YOR070C, strain gyp1, hits give low values 0.95 | S. cerevisiae deletion strains, locus YOR080W, strain dia2, hits give low values 0.969 | S. cerevisiae deletion strains, locus YOR083W, strain WHI5, hits give low values 0.908 | S. cerevisiae deletion strains, locus YOR136W, strain idh2, hits give low values 0.928 | S. cerevisiae deletion strains, locus YOR265W, strain rbl2, hits give low values 0.957 | S. cerevisiae deletion strains, locus YOR316C, strain cot1, hits give low values 0.956 | S. cerevisiae deletion strains, locus YPL106C, strain sse1, hits give low values 1.05 | S. cerevisiae deletion strains, locus YPL241C, strain CIN2, hits give low values 0.953 | S. cerevisiae deletion strains, locus YPR119W, strain clb2, hits give low values 0.956 | S. cerevisiae deletion strains, locus YPR141C, strain kar3, hits give low values 0.963 | S. cerevisiae strains, strain wild type, hits give low values 0.926
active: S. cerevisiae deletion strains, locus YJR066W, strain TOR1, hits give low values 0.813 | S. cerevisiae deletion strains, locus YKL009W, strain mrt4, hits give low values 0.868 | S. cerevisiae deletion strains, locus YKL160W, strain elf1, hits give low values 0.901 | S. cerevisiae deletion strains, locus YKR001C, strain vps1, hits give low values 0.325 | S. cerevisiae deletion strains, locus YLL026W, hits give low values 0.915 | S. cerevisiae deletion strains, locus YLR027C, strain aat2, hits give low values 0.855 | S. cerevisiae deletion strains, locus YLR039C, strain RIC1, hits give low values 0.291 | S. cerevisiae deletion strains, locus YLR113W, strain HOG1, hits give low values 0.744 | S. cerevisiae deletion strains, locus YLR221C, strain rsa3, hits give low values 0.824 | S. cerevisiae deletion strains, locus YLR258W, strain gsy2, hits give low values 0.891 | S. cerevisiae deletion strains, locus YLR262C, strain YPT6 (second series), hits give low values 0.582 | S. cerevisiae deletion strains, locus YLR262C, strain YPT6, hits give low values 0.449 | S. cerevisiae deletion strains, locus YLR320W, strain mms22, hits give low values 0.74 | S. cerevisiae deletion strains, locus YLR330W, strain CHS5, hits give low values 0.872 | S. cerevisiae deletion strains, locus YLR371W, strain rom2, hits give low values 0.622 | S. cerevisiae deletion strains, locus YLR418C, strain cdc73, hits give low values 0.767 | S. cerevisiae deletion strains, locus YML032C, strain rad52, hits give low values 0.784 | S. cerevisiae deletion strains, locus YML120C, strain ndi1, hits give low values 0.836 | S. cerevisiae deletion strains, locus YMR058W, strain fet3, hits give low values 0.881 | S. cerevisiae deletion strains, locus YMR078C, strain ctf18, hits give low values 0.912 | S. cerevisiae deletion strains, locus YMR205C, strain PFK2, hits give low values 0.749 | S. cerevisiae deletion strains, locus YMR223W, strain ubp8, hits give low values 0.801 | S. cerevisiae deletion strains, locus YMR307W, strain GAS1, hits give low values 0.563 | S. cerevisiae deletion strains, locus YNL067W, strain RPL9B, hits give low values 0.779 | S. cerevisiae deletion strains, locus YNL071W, strain lat1, hits give low values 0.64 | S. cerevisiae deletion strains, locus YNL183C, strain NPR1, hits give low values 0.813 | S. cerevisiae deletion strains, locus YNL233W, strain BNI4, hits give low values 0.858 | S. cerevisiae deletion strains, locus YNL248C, strain rpa49, hits give low values 0.84 | S. cerevisiae deletion strains, locus YNL298W, strain CLA4, hits give low values 0.831 | S. cerevisiae deletion strains, locus YNL307C, strain MCK1, hits give low values 0.322 | S. cerevisiae deletion strains, locus YNR052C, strain pop2, hits give low values 0.77 | S. cerevisiae deletion strains, locus YOL147C, strain pex11, hits give low values 0.803 | S. cerevisiae deletion strains, locus YOR001W, strain rrp6, hits give low values 0.876 | S. cerevisiae deletion strains, locus YOR106W, strain vam3, hits give low values 0.837 | S. cerevisiae deletion strains, locus YOR144C, strain elg1, hits give low values 0.861 | S. cerevisiae deletion strains, locus YOR184W, strain ser1, hits give low values 0.685 | S. cerevisiae deletion strains, locus YOR231W, strain MKK1, hits give low values 0.801 | S. cerevisiae deletion strains, locus YOR270C, strain vph1, hits give low values 0.73 | S. cerevisiae deletion strains, locus YOR290C, strain snf2, hits give low values 0.819 | S. cerevisiae deletion strains, locus YPL051W, strain arl3, hits give low values 0.705 | S. cerevisiae deletion strains, locus YPL078C, strain atp4, hits give low values 0.891 | S. cerevisiae deletion strains, locus YPL240C, strain hsp82, hits give low values 0.924 | S. cerevisiae deletion strains, locus YPL256C, strain CLN2, hits give low values 0.782 | S. cerevisiae deletion strains, locus YPR163C, strain tif3, hits give low values 0.906 | S. cerevisiae deletion strains, locus YPR167C, strain met16, hits give low values 0.868 | S. cerevisiae deletion strains, strain wtn01, hits give low values 0.768
